# According to PubChem BioAssay AID485297 (National Center for Advancing Translational Sciences (NCATS), 2010):
# In all, about 320,000 compounds went through this assay and about 9,100 (2.8%) were called active. About 3% were inconclusive and are not listed. Many of the other results were omitted from the sample, so actives are more common in it than they were. Values without a mark were called inactive. Calls come from the whole dose curve; as a rule, active = well fitted activation curve with a large enough effect; inconclusive = small, poorly fitted or top-dose-only effect; inactive = no such curve, though single readings can be large or run the other way.
# Experiment: qHTS Assay for Rab9 Promoter Activators; note: nearly all actives have a fitted effect of over 60% in size; for activation, negative = inhibition: % of control where 0% means no effect
# Details: Huh7 Rab9 promoter-luciferase reporter, luminescence, 24 h; series mostly up to 9.22 µM; activation, negative = inhibition: at the top concentration
# How it was run: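 Rab9 promoter-driven luciferase in stably transfected Huh7 cells; 1500 cells/well rested 2 h, exposed to compound in DMSO for 24 h at 37 °C, 5% CO2. Luminescence read 10 min after adding luciferase reagent at ambient temperature.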
# Potency is the fitted concentration of half-maximal effect.
SMILES,"activation, negative = inhibition [%]",Potency
O=C(Nc1ccc([N+](=O)[O-])cc1)OCCc1ccccn1,–,3550 nM (active)
COc1ccc(OCc2n[nH]c(=S)n2N)cc1,-6.39,–
O=C(Nc1ccccc1N1CCN(C(=O)c2ccccc2)CC1)c1ccc2c(c1)OCO2,-7.83,–
Cc1nnc2n1N=C(c1ccccc1)CS2,-13.1,–
COC(=O)Cc1[nH]n(-c2nc3ccccc3s2)c(=O)c1C(C)=Nc1ccc(OC)cc1,-29.5,–
CCn1c(=N)n(CC(=O)c2cccc(OC)c2)c2ccccc21,–,3160 nM (active)
COc1ccccc1C(=O)NCCC(=O)N(C)Cc1cccnc1,-4.93,–
CCC(C)N(C(=O)CSc1ncnc2c1cnn2-c1ccccc1)C1CCS(=O)(=O)C1 (stereo unspecified),-2.26,–
CCN(CC(=O)Nc1cc(Cl)ccc1C)C(=O)CSCc1ccccc1,-2.39,–
O=C(Nc1ccccc1-c1nc2ccccc2[nH]c1=O)c1cccs1,1.89,–
CN(C(=O)Cn1nnc(-c2ccc(F)cc2)n1)C1CCS(=O)(=O)C1 (stereo unspecified),-6.86,–
CCOc1ccc(S(=O)(=O)NCCC(=O)NCC2CCCO2)cc1 (stereo unspecified),-7.38,–
COc1ccc(CNC(=O)COC(=O)CCS(=O)(=O)c2ccc(C)cc2)cc1OC,-2.72,–
OCCCN1c2ccccc2Nc2nnc(-c3ccccc3)cc21,–,2000 nM (active)
CCOC(=O)c1c(C)[nH]c(C(=O)OCC(=O)c2ccc(OC)cc2OC)c1C,3.1,–
COC(=O)CSc1nc2ccccc2c(=O)n1Cc1ccccc1,-0.304,–
CCN(CC)c1ccc(NC(=O)CN2C(=O)NC3(CCc4ccccc43)C2=O)cc1 (stereo unspecified),-1.25,–
O=C(Nc1cccc(S(=O)(=O)Nc2ccc(Cl)cc2)c1)c1ccc2c(c1)OCCO2,-21.3,–
Cc1ccc(OC(=O)c2c(C)nn(-c3ccccc3)c2C)cc1,–,3160 nM (active)

SMILES,"activation, negative = inhibition [%]",Potency
O=C(Cc1cccs1)Nc1ccc([N+](=O)[O-])cc1,3.07,–
NC(=O)c1ccsc1NC(=O)COC(=O)COc1ccc(C=O)cc1,2.6,–
COC(=O)C1CCN(C(=O)c2cc(=O)[nH]c3ccccc23)CC1,-3.49,–
COc1cc(OC)cc(-c2c(-c3cccs3)c3cc(-c4ccc(OC)cc4F)ccc3n2C)c1,-4.07,–
COc1cccc(/C=C2\C=C(c3ccc(C)cc3)OC2=O)c1OC(C)=O,1.65,–
COc1ccc(-c2cn3ccc(C)cc3n2)cc1,–,112 nM (active)
Nc1c(N(Cc2ccco2)C(=O)c2cccc(F)c2)c(=O)[nH]c(=O)n1Cc1ccccc1,-7.02,–
CCN(C(=O)COC(=O)CCOc1cccc(C)c1)c1c(N)n(Cc2ccccc2)c(=O)[nH]c1=O,-6.63,–
C/C(=N\NS(=O)(=O)c1ccc(Br)cc1)c1cccs1,-7.45,–
Cn1sc(NC(=O)c2ccccc2)nc1=O,16.5,–
O=C(CCCCO)c1ccc(O)c(Cl)c1,-2.36,–
O=C(NCC1CCCO1)c1cc2c(s1)CCCC2 (stereo unspecified),–,2510 nM (active)
Cc1cccc(NC(=O)CN2CCN(CC(=O)NCC3(N4CCCCC4)CCCCC3)CC2)c1C,-5.48,–
Cc1cc(C)nc(NC(=O)/C=C/c2ccc(Cl)cc2)n1,15.4,–
N#Cc1nc(-c2cccc3ccccc23)oc1N,-15.2,–
CCn1nnnc1SCC(=O)Nc1ccc(N(C)C)cc1,24.8,–
COc1ccccc1-n1nnnc1SCC(=O)NC(=O)Cc1ccccc1,-6.08,–
O=C(CSc1ccccc1)Nc1cccc(S(=O)(=O)N2CCOCC2)c1,-4,–
CCn1nc(C(=O)OCC(=O)N2c3ccccc3CC2C)c2ccccc2c1=O (stereo unspecified),10.4,–

SMILES,"activation, negative = inhibition [%]",Potency
O=C(COC(=O)c1ncc(Cl)c(Cl)c1Cl)NCc1ccccc1,-2.67,–
Cc1ccc(NC(=O)CNCc2ccccn2)cc1S(=O)(=O)N(C)C,19.9,–
CCCCN(C(=O)C(CCSC)N1C(=O)c2ccccc2C1=O)c1c(N)n(CCC)c(=O)[nH]c1=O (stereo unspecified),0.148,–
CC1CCc2sc(C(=O)NCC(c3ccco3)N3CCCCC3)cc2C1 (stereo unspecified),-7.28,–
O=C(CCc1ccccc1)NNc1ccc(F)cc1,-0.275,–
O=C(O)c1ccccc1N=N/C(=N/Nc1cc(S(=O)(=O)O)ccc1O)c1ccccc1,10.6,–
Cc1ccc(CSc2ccc(S(=O)(=O)N3CCCCC3)cn2)cc1,-3.41,–
CC(c1ccccn1)N(C)C(=O)c1ccc2nc(Cc3cccc(Cl)c3)oc2c1 (stereo unspecified),–,3980 nM (active)
CCCC(=O)N1CCN(c2nnc(-c3ccc(C)cc3)c3ccccc23)CC1,-1.39,–
Cc1cccc(-n2ncc3c(N4CCc5ccccc54)ncnc32)c1,–,2000 nM (active)
O=C(OCc1ccc(Br)cc1)c1cccc(-c2nnc(-c3ccccc3)o2)c1,–,3550 nM (active)
CCc1ccc(Nc2nnc(SCC(=O)c3ccc4c(c3)NC(=O)CO4)s2)cc1,-30.9,–
COc1ccccc1C1CCN(C(=S)Nc2ccc(Br)cc2)CC1,3.49,–
Cc1ccc(S(=O)(=O)NCCC(=O)NCc2ccc(Cl)cc2)cc1C,-1.24,–
CCn1nc(C(=O)NNC(=O)C2CSC3(C)CCC(=O)N23)c2ccccc2c1=O (stereo unspecified),-0.95,–
c1ccc(-n2ncc3c(N4CCCC4)ncnc32)cc1,–,501 nM (active)
CN(Cc1cnccn1)C(=O)c1cc(COc2cccc(C(F)(F)F)c2)on1,29.7,–
c1csc(-c2cn3c(n2)SCC3)c1,29.1,–
